Test [1] relates to Zika virus NS2B-NS3 protease (unlinked complex). The experiment in a line: Primary screen GU Rhodamine qHTS for Zika virus inhibitors: Unlinked NS2B-NS3 protease assay (AID 1347159). Also: nearly all actives have a fitted effect of over 60% in size. In a few lines:
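Compounds, tested up to 114 microM, were incubated for 15 minutes with 25 nM unlinked NS2B-NS3 protease at pH 8.0. Cleavage of 1.5 microM Rhodamine110 substrate was then followed by fluorescence for 15 minutes.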

Test [2] deals with Zika virus NS2B-NS3 protease (linked construct). Description: Primary screen NINDS Rhodamine qHTS for Zika virus inhibitors (AID 1347160). Also: nearly all actives have a fitted effect of over 55% in size. In a few lines:
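Percent inhibition, normalized to uninhibited and enzyme-free controls, is fitted to a 4-parameter Hill equation. Fluorescence change comes from a 15-min cleavage of 1.5 microM bis-peptide Rhodamine110 substrate by 25 nM linked NS2B-NS3 at room temperature.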
For orientation: In qHTS, concentration-response curves come from the screen itself.

Results filed as inconclusive are left out. A call without a number means that no potency is given here. Active and inactive are the calls of the source. Calls follow the shape of the dose curve; as a rule, active = well fitted inhibition curve with a large enough effect; inconclusive = small, poorly fitted or top-dose-only effect; inactive = no such curve, though single readings can be large or run the other way.
Potency is read from the fitted curve at half-maximal effect.

For `C=C1C(=O)O[C@H]2CC(=C)[C@H]3CC[C@@](C)(O)[C@@H]3CC12` (stereo partly specified), the Potency in test [1] is 11.2 µM (active). In addition, the Potency entry in test [2] is “inactive”. The corresponding values for `Cc1cc(F)ccc1-c1nc(NCCN=C(N)NC#N)nc2c1ccc(=O)n2-c1c(F)cccc1F` are “inactive” and “inactive”. The matching figures for `C=C1C(=O)OC2CC(C)=C(C(C)CCCOC(C)=O)C(OC(=O)CC(C)CC)C12` (stereo unspecified): “inactive” and “inactive”.

On to `Cn1sc(=O)n(Cc2ccccc2)c1=O`, for which the Potency entry in test [1] and in test [2] was “inactive” in each case. Consider `Cc1ccc(N2CCN(S(=O)(=O)N3CCCCC3)CC2)c(C)c1`, for which the Potency result in test [1] and in test [2] was “inactive” each time. Regarding `Cc1csc(N(C(=O)CSc2ccc(-c3ccccc3)nn2)C2CC2)n1`, the Potency entry in test [1] and in test [2] was “inactive” throughout. In the case of `C=C[C@@]1(C)CCC2C(=CCC3[C@]2(C)CCC[C@@]3(C)C(=O)O)C1` (stereo partly specified), the Potency in test [1] was 22.4 µM (active). Regarding `O=C(NCc1ccc(OC(F)(F)F)cc1)C1c2c(F)cccc2C(=O)N1CCc1ccccn1` (stereo unspecified), the Potency result in test [1] and in test [2] was “inactive” in each case. Regarding `COC(=O)C1=CO[C@@H](O[C@@H]2O[C@H](CO)[C@@H](O)[C@H](O)[C@H]2O)[C@H]2[C@@H]1C=C[C@]21C=C([C@H](C)OC(=O)/C=C/c2ccc(O)cc2)C(=O)O1`, the Potency entry in test [1] and in test [2] was “inactive” each time. With `COc1ccc(S(=O)(=O)Nc2cc(Cl)cc(Cl)c2OC)cc1N1CCNCC1`, the Potency entry in test [1] was “inactive”.

As for `Cc1ccc(C2(C(=O)N3CCC(n4nc(-c5ccccc5)oc4=O)CC3)CC2)cc1`, the Potency entry in test [1] and in test [2] was “inactive” each time. In the case of `C=C1C(=O)O[C@H]2C[C@@H](C)[C@@H]3CCC(=O)[C@@]3(C)C[C@H]12`, the Potency entry in test [1] and in test [2] was “inactive” in each case.

As to `C=C1C(=O)O[C@H]2C3=C(C)CCC[C@]3(C)C(=O)C[C@@H]12`, the Potency result in test [1] and in test [2] was “inactive” each time. For the compound `CN1CCN(Cc2ccc(NC(=O)Cc3ccc(Oc4cc(NC(=O)C5CC5)ncn4)cc3)cc2C(F)(F)F)CC1`, the Potency result in test [1] and in test [2] was “inactive” in each case. Regarding `CC(=O)O[C@@H]1[C@@H](OC(C)=O)[C@H](C)O[C@@H](O[C@H]2[C@@H]3C=CO[C@@H](O[C@@H]4O[C@H](CO)[C@@H](O)[C@H](O)[C@H]4O)[C@@H]3[C@@]3(CO)O[C@@H]23)[C@@H]1OC(=O)/C=C/c1ccccc1`, the Potency result in test [1] and in test [2] was “inactive” in each case. Take `COc1ccccc1OCCN1CC(COc2cccc3[nH]c4ccccc4c23)OCC1=O` (stereo unspecified): the Potency entry in test [1] and in test [2] was “inactive” in each case.

For the compound `c1ccc(-c2ccc(CNc3nc(-c4ccccn4)nnc3-c3ccccc3)cc2)cc1`, the Potency entry in test [1] and in test [2] was “inactive” each time. In the case of `C=C1CC[C@@H]2[C@](C)(CO)[C@H](O)CC[C@@]2(C)[C@@H]1/C=C/C1=CCOC1=O`, the Potency entry in test [1] and in test [2] was “inactive” each time. In the case of `O=C(COc1ccc(C(=O)c2ccccc2)cc1)NC1CCN(Cc2ccccc2)CC1`, the Potency result in test [1] and in test [2] was “inactive” in each case. Take `COc1cc2c(cc1-c1c(C)noc1C)ncc1[nH]c(=O)n(C(C)c3ccccn3)c12` (stereo unspecified): the Potency result in test [1] and in test [2] was “inactive” throughout.

Consider `O=C(NC1CCN(CCCCC2(C(=O)NCC(F)(F)F)c3ccccc3-c3ccccc32)CC1)c1ccccc1-c1ccc(C(F)(F)F)cc1`, for which the Potency entry in test [1] and in test [2] was “inactive” in each case. As for `Nc1nc2c(ncn2C2OC3COP(=O)(O)OC3C2O)c(=O)[nH]1` (stereo unspecified), the Potency result in test [1] and in test [2] was “inactive” in each case. Consider `Nc1ncnc2c1c(-c1ccc(Oc3ccccc3)cc1)nn2[C@@H]1CCCNC1`, for which the Potency entry in test [1] and in test [2] was “inactive” throughout.

As to `CC1CCC(=O)CC(SCC(O)C(=O)O)CCC(=O)O1` (stereo unspecified), the Potency result in test [1] and in test [2] was “inactive” each time. `COc1cccc(NCCC2(c3ccccc3)CC(C)(C)OC(C)(C)C2)c1`: the Potency entry in test [1] and in test [2] was “inactive” throughout. Consider `COC(=O)c1cc2c(C(F)(F)F)cc(-c3ccccc3)cc2n1O`, for which the values for the Potency in test [1] and in test [2] were 12.6 µM (active) and 15.8 µM (active), respectively. The matching figures for `Fc1ccc2[nH]ccc2c1-c1nc(N2CCOCC2)c2sc(CN3CCN(CC4CC4)CC3)cc2n1`: “inactive” and “inactive”.

On to `COc1cc(-c2cn(C3CCc4c(F)cccc4N(CC(F)(F)F)C3=O)nn2)ccc1-n1cnc(C)c1` (stereo unspecified), for which the Potency result in test [1] and in test [2] was “inactive” in each case. Consider `CC(=O)O[C@H]1CC(C)(C)CC2[C@]13CO[C@@]21CCC2[C@@]4(C)CC[C@H](O[C@@H]5OC[C@H](O[C@@H]6O[C@H](CO)[C@@H](O)[C@H](O)[C@H]6O[C@@H]6OC[C@@H](O)[C@H](O)[C@H]6O)[C@H](O)[C@H]5O[C@@H]5O[C@H](CO)[C@@H](O)[C@H](O)[C@H]5O)[C@@](C)(CO)C4CC[C@@]2(C)[C@]1(C)C[C@H]3O` (stereo partly specified), for which the Potency result in test [1] and in test [2] was “inactive” each time. For `CCC(C)CNCC(=O)N1CCC2SC=CC2C1COc1cccc(C)c1` (stereo unspecified), the Potency entry in test [1] and in test [2] was “inactive” in each case. For `CCNC(=O)C#Cc1ccc2c(C(=Nc3ccc(CN(C)C)cc3)c3ccccc3)c(O)[nH]c2c1`, the Potency result in test [1] and in test [2] was “inactive” throughout. In the case of `Cc1cc(N2CCN(C(=O)Oc3ccc(-c4ccccc4)cn3)CC2)c2ccccc2n1`, the Potency entry in test [1] and in test [2] was “inactive” in each case. For the compound `C[C@@H]1O[C@@H](O[C@H]2[C@@H]3C=CO[C@@H](O[C@@H]4O[C@H](CO)[C@@H](O)[C@H](O)[C@H]4O)[C@@H]3[C@@]3(CO)O[C@@H]23)[C@H](O)[C@H](OC(=O)/C=C/c2ccccc2)[C@H]1O`, the Potency entry in test [1] and in test [2] was “inactive” in each case. For `COC1CC(O[C@H]2CC[C@]3(C)C4CC[C@@]5(C)C(=O)[C@]4(CC[C@@H]3C2)CC[C@@H]5C2=CC(=O)OC2)OC(C)C1OC1OC(COC2OC(CO)C(O)C(O)C2O)C(O)C(O)C1O` (stereo partly specified), the Potency entry in test [1] and in test [2] was “inactive” in each case. As for `C=CC(C)(O)CC/C=C(/C)COC(=O)C(C)C1CCC(C)(C=C)O1` (stereo unspecified), the Potency result in test [1] and in test [2] was “inactive” throughout. With `CC1(C)OC[C@H](NC(=O)Nc2ccc(Br)cc2Br)[C@H](c2ccccc2)O1`, the Potency result in test [1] and in test [2] was “inactive” each time. On to `C[C@H]1[C@H](/C=C/c2ccc(-c3ccccc3C#N)cn2)[C@@H]2[C@@H](C)OC(=O)[C@@H]2C[C@@H]1C`, for which the Potency result in test [1] and in test [2] was “inactive” throughout. For `O=C(O)CCc1nccc2c1[nH]c1ccccc12`, the Potency entry in test [1] and in test [2] was “inactive” each time. Consider `CC(C)(C[C@@](O)(Cc1cc2ccncc2[nH]1)C(F)(F)F)c1cc(F)ccc1O`, for which the Potency entry in test [1] and in test [2] was “inactive” each time. With `C=C1C(=O)O[C@@H]2/C=C(\CO)CC/C=C(\CO)[C@H](OC(C)=O)C(OC(=O)C(C)CC)C12` (stereo partly specified), the Potency entry in test [1] and in test [2] was “inactive” each time. Take `CN1CCN(C2=Nc3ccccc3Nc3ccc(Cl)cc32)CC1`: the Potency result in test [1] and in test [2] was “inactive” each time. With `C=C1C(=O)O[C@@H]2[C@H]1CCC(C)=C(CCC(=O)O)[C@@]2(C)O`, the Potency entry in test [1] and in test [2] was “inactive” throughout. Regarding `CN(C)C(=O)Nc1cccc(-c2ccc(N(C)C)cc2)c1`, the Potency result in test [1] and in test [2] was “inactive” throughout.

Consider `C=C1C(=O)OC2C3=C(C)C(=O)CC3C(C)CC(O)C12` (stereo unspecified), for which the Potency entry in test [1] and in test [2] was “inactive” in each case. Turning to `CC(C)(C)c1ccc(C(=O)Nc2cn3cc(-n4ccnc4)ccc3n2)cc1`, the Potency entry in test [1] and in test [2] was “inactive” throughout. `Cc1nc2ccc(-n3ncc(C(=O)c4cc5ccccc5[nH]4)c3N)cc2[nH]1`: the Potency result in test [1] and in test [2] was “inactive” in each case. Regarding `COc1cc2nc(N3CCN(C(=O)c4ccco4)C4CCCCC43)nc(N)c2cc1OC` (stereo unspecified), the Potency result in test [1] and in test [2] was “inactive” throughout. Consider `O=c1[nH]c([C@@H]2CCCN2)nc2c1oc1ccc(Cl)cc12`, for which the Potency entry in test [1] and in test [2] was “inactive” throughout. On to `CC(C)NC(=O)N1CC[C@H](N=C2Nc3cc(F)ccc3N(CC(F)F)c3ccc(Cl)cc32)C1`, for which the Potency result in test [1] and in test [2] was “inactive” throughout. For `Cc1cc(C(C)Nc2ccccc2C(=O)O)c2nc(N3CCOCC3)cc(=O)n2c1` (stereo unspecified), the Potency result in test [1] and in test [2] was “inactive” in each case. As for `Fc1ccc(CN2CCC(Nc3ccc(C(F)(F)F)nn3)CC2)cc1F`, the Potency entry in test [1] and in test [2] was “inactive” throughout. As to `CC1(C)C2CCC(CO[C@@H]3O[C@H](CO[C@@H]4OC[C@](O)(CO)[C@H]4O)[C@@H](O)[C@H](O)[C@H]3O)C1C2` (stereo partly specified), the Potency entry in test [1] and in test [2] was “inactive” each time. Turning to `COc1cc(N2CCC(N3CCN(C)CC3)CC2)ccc1Nc1ncc(Cl)c(Nc2ccccc2P(C)(C)=O)n1`, the Potency result in test [1] and in test [2] was “inactive” in each case. With `CC(=O)OC(C)(C)/C=C/C(=O)[C@](C)(O)[C@H]1C(O)C[C@@]2(C)[C@@H]3CC=C4[C@@H](C=C(O[C@@H]5O[C@H](CO)[C@@H](O)[C@H](O)[C@H]5O)C(=O)C4(C)C)[C@]3(C)C(=O)C[C@]12C` (stereo partly specified), the Potency result in test [1] and in test [2] was “inactive” throughout.
